What all share (assay type): functional
The target of assay [1] is Solute carrier family 2, facilitated glucose transporter member 1 (Homo sapiens) (UniProt P11166). The assay can be described thus: ST_JUDE_LEISH: Cytotoxicity at 2uM final concentration against transgenic Leishmania Mexicana promastigotes LmGLUT1 that are glucose transport deficient and complemented with the human glucose transporter GLUT1. Activity is measured by DNA content using SYBR green in vitro.

Assay [2] deals with Hexose transporter 1 (Plasmodium falciparum) (UniProt O97467). In words: ST_JUDE_LEISH: Cytotoxicity at 2uM final concentration against transgenic Leishmania Mexicana promastigotes LmPfHT that are glucose transport deficient and complemented with the Plasmodium falciparum hexose transporter. Activity is measured by DNA content using SYBR green in vitro.
Assay [3] deals with Glucose transporter (Leishmania mexicana) (UniProt O61059). The assay can be described thus: ST_JUDE_LEISH: Cytotoxicity at 2uM final concentration against transgenic Leishmania Mexicana promastigotes LmGT2 that are glucose transport deficient and complemented with the L. Mexicana glucose transporter 2. Activity is measured by DNA content using SYBR green in vitro.

The values below come from ChEMBL document CHEMBL3433997, “St. Jude Leishmania screening dataset” (2016).

By inhibition is commonly meant the relative decrease from the control value, in per cent.

Solute carrier family 2, facilitated glucose transporter member 1 (Homo sapiens), sequence (P11166 whole entry): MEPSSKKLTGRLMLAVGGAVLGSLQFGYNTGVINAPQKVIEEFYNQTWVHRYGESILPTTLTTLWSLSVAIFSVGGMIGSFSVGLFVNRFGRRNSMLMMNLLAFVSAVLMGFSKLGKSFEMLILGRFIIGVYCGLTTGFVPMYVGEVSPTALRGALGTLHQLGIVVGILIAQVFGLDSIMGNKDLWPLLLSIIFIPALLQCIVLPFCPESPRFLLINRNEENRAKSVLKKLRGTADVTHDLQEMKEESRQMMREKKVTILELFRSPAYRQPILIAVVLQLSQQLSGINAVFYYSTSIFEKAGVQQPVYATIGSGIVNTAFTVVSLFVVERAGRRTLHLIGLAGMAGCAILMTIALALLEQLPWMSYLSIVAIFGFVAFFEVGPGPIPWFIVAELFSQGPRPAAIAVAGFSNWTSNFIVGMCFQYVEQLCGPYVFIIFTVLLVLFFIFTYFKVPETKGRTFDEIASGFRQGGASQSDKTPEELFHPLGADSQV

On to `Cc1[nH]c(C)c(-c2ccc(-c3cccc(Cl)c3)nc2)c(=O)c1Cl`, for which the inhibition in assay [1] is 0.79%; in assay [2], 2.52%; in assay [3], 1.48%.

Take `Cc1noc(C)c1-c1cccc(CNCc2cccc(-c3ccc(-c4nc5cccc(C)c5[nH]4)cc3)c2)c1`: the inhibition in assay [1] turned out to be 1.89%; in assay [2], 1.4%; in assay [3] it was 0.96%.

For the molecule `Cc1c2ccncc2c(C)c2c1[nH]c1cc(Cc3ccccc3)c(O)cc12`, the inhibition in assay [1] was 3.52%; in assay [2] it was 4.1%; in assay [3] it was -3.09%.

As for `CN1CCCC1CCCOC(=O)c1ccc(N)cc1` (stereo unspecified), the inhibition in assay [1] stood at 3.24%; in assay [2] it was 3.07%; in assay [3], 2.42%.

On to `C=CC[C@H](C[C@H](O)[C@H](Cc1ccccc1)NC(=O)c1nn(-c2ccccc2)nc1C)C(=O)NC1CCCCC1`, for which the figures for the inhibition in assay [1], in assay [2] and in assay [3] were 2.06%, 2.34% and 2.36%, respectively.

Take `FC(F)(F)c1ccc2[nH]c(-c3ccc(-c4cccc(CNCC5CCCO5)c4)cc3)nc2c1` (stereo unspecified): the inhibition in assay [1] amounted to 3.87%; in assay [2], 2.83%; in assay [3], 2.68%.

Regarding `Cc1cc(-c2cc3nc4c(c(O)n3n2)CCCC4)c(C)o1`, the inhibition in assay [1] came out at 4.05%; in assay [2], 8.94%; in assay [3], 6.14%.

On to `Cc1ccc(O)c(-c2cc(C(=O)Nc3ccc(S(=O)(=O)N4CCCCC4)cc3)[nH]n2)c1`, for which the figures for the inhibition in assay [1], in assay [2] and in assay [3] were 3.32%, 1.22% and 1.19%, respectively.

With `CC(C)(c1ccccc1)c1ccc(O)c(CN2CCOCC2)c1`, the inhibition in assay [1] was -0.49%; in assay [2], -1.3%; in assay [3] it was -0.41%.

Regarding `COc1cc2c(cc1C(F)(F)F)N(C(=O)Nc1cc(Br)cc(-c3cccnc3)c1)CC2`, the inhibition in assay [1] worked out at 8.34%; in assay [2], 6.53%; in assay [3], 6.18%.

For `c1cc(-c2ccc(CN3CCCC3)cc2)cc(-c2nc3ccccc3[nH]2)c1`, the inhibition amounted to 0.44% in assay [1], 1.4% in assay [2] and 0.98% in assay [3].

Consider `CCOc1cc(C(=O)N[C@@H](Cc2ccccc2)[C@H](O)CNC(C)(C)c2cccc(OC)c2)cc(N2CCCS2(=O)=O)c1`, for which the inhibition was 2.48% in assay [1], -0.71% in assay [2] and 0.74% in assay [3].
